High-throughput results: PubChem BioAssay, several laboratories
dFosB act: activators of mouse delta FosB homodimer; P13346; purified delta FosB, TAMRA-CDK5 oligo fluorescence polarization; percent of positive-control signal above neutral wells; activation, % at 25 µM; 0.99% of 340,000 active; AID 493131;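 active = mean activation above about 17%, with every replicate also reaching it, limit read from the data, passing the limit was not always enough; inconclusive = only one of the two conditions met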
Target sequence (P13346 whole entry, looked up): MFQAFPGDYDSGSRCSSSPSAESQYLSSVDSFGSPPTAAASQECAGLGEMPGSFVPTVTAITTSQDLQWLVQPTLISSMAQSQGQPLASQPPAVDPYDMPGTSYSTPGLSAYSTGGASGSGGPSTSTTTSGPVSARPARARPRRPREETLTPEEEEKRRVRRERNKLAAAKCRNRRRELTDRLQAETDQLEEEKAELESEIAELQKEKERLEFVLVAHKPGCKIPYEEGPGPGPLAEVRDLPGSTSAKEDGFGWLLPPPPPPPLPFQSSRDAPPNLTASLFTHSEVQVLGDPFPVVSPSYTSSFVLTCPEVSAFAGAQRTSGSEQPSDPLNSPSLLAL
HSF1 activator: increases HSF-1 driven luciferase reporter signal | NIH3T3-HGL HSF-1 luciferase reporter, MG132, 8 h; 100% = twice DMSO control signal | activation, % at 9 µM | 1.7% of 300,000 active;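 active = mean replicate activation of at least 50% with a set share of replicates each reaching 50%; inconclusive = only one of those two conditions met; inactive = mean below 50% and too few replicates reaching it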;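 also: 0% = median of the neutral control wells and 100% = twice that signal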
HSF1 inh: HSF1 inhibition; NIH3T3-HGL HSE-luciferase, MG132-induced, luminescence 8 h; hits give low values; activity change, negative = inhibition, % at 7.5 µM (by protocol); 0.77% of 300,000 active;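 active = more than half of replicate wells show activity change below -50%, luminescence cut by over half; inconclusive = some wells, but at most half, below -50%; inactive = no replicate well below -50%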;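 also: luciferase reports HSF-1 transcriptional activity via heat shock element; 0% = median of DMSO wells and -100% = zero luminescence signal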
MPTP inh: permeability transition pore inhibition; AID 602449; isolated mouse mitochondria, Ca2+ swelling absorbance, 30 min; inhibition, % at 10 µM; 1.4% of 360,000 active;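 active = inhibition of 50% or more, scaled per plate between neutral and stimulator controls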;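 also: 0% = DMSO wells given calcium and 100% = 1 mM EGTA wells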
HSP90 inh: HSP90 refolding inhibition in rabbit reticulocyte lysate; inhibition, % at 5.6 µM; luciferase refolding luminescence, 3 h; 0.91% of 290,000 active;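 active = inhibition above the screen-wide mean plus 3 SD, computed separately per campaign, cut at about 16% in these data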;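 also: 0% = DMSO wells and 100% = 60 µM geldanamycin wells; inhibitors lower the luminescence because luciferase stays unfolded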
Platelet DG rel: platelet dense granule release activity; 0.22% of 300,000 active; AID 1663; inhibition, %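 (compounds screened at 7.5 µM in platelet-rich plasma)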; human platelet-rich plasma, SFLLRN dense granule ATP release, luminescence;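 active = mean replicate score, as percent of positive control, at or above 50; inconclusive = mean below 50 but at least one replicate at or above 50; inactive = mean and every replicate below 50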
* marks the source's active call; other numbers are inactive results; ? = inconclusive; / = no result shown. Sampled rows, rich in hits. Any-hit rate of the full collection: about 4.9%.

SMILES | dFosB act | HSF1 activator | HSF1 inh | MPTP inh | HSP90 inh | Platelet DG rel
CCOc1ccc(N2C(=O)/C(=C\c3ccc(O)c(OC)c3)S(=O)(=O)C2c2cccc([N+](=O)[O-])c2)cc1 (stereo not drawn) | -4 | 112* | 50 | -4 | 2 | -5
CCNc1nc(NC#N)nc(SCC(=O)OCC)n1 | 3 | -4 | -2 | -9 | -2 | 55*
COc1cc(Br)cc(CNc2ccc(F)c([N+](=O)[O-])c2)c1O | -10 | 31 | 28 | 4 | -4 | -4
COCCCNC(=O)CCc1c(C)nc2c(c(C)nn2-c2ccccc2)c1C | -2 | 23 | -3 | 1 | -1 | 1
Cc1ccc2c(Cl)c(C(=O)NCCc3ccccc3)sc2c1 | -9 | 77* | 41 | 3 | -4 | -12
COc1ccc(OC(=O)c2ccncc2)cc1 | -4 | 2 | -5 | -2 | -2 | 7
CCOC(=O)CN1C(=O)N[C@@H](c2cccs2)C(C(=O)OC)=C1C | -2 | 1 | 8 | -2 | / | 1
COc1ccc(NC(=O)C=C(C)C)cc1Cl | -8 | / | / | -1 | 0 | 43
COc1ccc(CNS(=O)(=O)c2cc(CN3C(=O)c4cccnc4C3=O)ccc2OC)cc1 | -3 | 61* | 17 | -2 | -1 | 3
CCOc1ncccc1C(=O)NCCc1c[nH]c2ccccc12 | -3 | 89* | 51 | 0 | -2 | -6
CCN(CC)CCCn1c(=S)[nH]c2ncccc2c1=O | 0 | 62* | 16 | -2 | 2 | 2
O=C(/C=C/c1ccc(Cl)cc1Cl)N1CCc2ccccc21 | -7 | 55* | 22 | 1 | -4 | 11
CCC(C)(C)n1nnnc1C(c1cc2cc(C)cc(C)c2[nH]c1=O)N1CCN(Cc2ccc3c(c2)OCO3)CC1 (stereo not drawn) | -6 | 54* | 21 | -3 | 1 | 0
O=C(Nc1ccc(F)cc1)c1nc(S(=O)(=O)Cc2ccccc2)ncc1Cl | -4 | -89 | -85* | 0 | -3 | 32
O=C1NN(c2cccc(Br)c2)C(=O)/C1=C\c1ccc(O)cc1 | -9 | 10 | -8 | 2 | 0 | -2
CCOC(=O)[C@]12CCC=C1N(Cc1cccc3ccccc13)C(=O)[C@H](CC(=O)N1CCN(C(=O)C3CC3)CC1)C2 | / | / | / | -2 | / | /
CC(=O)NC12CC3CC(C1)CC(C(=O)NCc1ccc(C)cc1)(C3)C2 | -8 | 5 | 5 | -3 | -3 | -9
COCCNC(=O)C(OC(=O)c1cccs1)c1ccccc1 (stereo not drawn) | -3 | -63 | -55* | 0 | 0 | 1
CC(C)Nc1nnc(Sc2ccc(Cl)cc2[N+](=O)[O-])s1 | -1 | -60 | -50* | 1 | -4 | -11
CC12CCC(C(=O)OC3CCCCC3)(OC1=O)C2(C)C (stereo not drawn) | -18 | -15 | -5 | 0 | 0 | 1
COc1ccc(CNC(=O)C(c2ccc(C)o2)N(C(=O)c2csnn2)c2ccc(C(C)C)cc2)cc1 (stereo not drawn) | -21 | 71* | 43 | -2 | 9 | -8
O=C(NCc1ccccc1)C(c1ccccc1)n1c(C2CC2)nc2ccccc21 (stereo not drawn) | / | / | / | 0 | / | /
CCn1c(C(=O)OC)cc2c1ccn2-c1ccc(F)cc1 | 0 | 52* | 40 | 0 | -3 | 2
COc1ccccc1C(=O)Nc1ccc(N2CCN(S(C)(=O)=O)CC2)cc1 | -2 | 78* | 43 | 1 | 0 | 7
Cc1cc(C)c2cc(CN(CCO)C(=O)Nc3ccc(Cl)cc3)c(=O)[nH]c2c1 | / | -5 | 5 | / | -3 | 17
SMILES | dFosB act | HSF1 activator | HSF1 inh | MPTP inh | HSP90 inh | Platelet DG rel
COc1ccc(C(=O)N2CCN(c3ncnc4c(-c5ccccc5)nsc34)CC2)cc1 | -16 | 7 | -5 | -1 | 2 | 1
COc1ccc(/C=N/Nc2nnc(C)n2N)cc1OC(C)=O | -2 | 80* | 40 | 0 | 3 | 0
O=C(COC(=O)c1cc2ccccc2cc1O)Nc1ccccc1F | 6 | / | / | -2 | / | /
COc1ccc(N(C(=O)c2snc(C(N)=O)c2N)C(C(=O)NCc2ccccc2)c2ccc(F)cc2)c(OC)c1 (stereo not drawn) | 25* | 3 | 7 | 2 | 9 | -21
CCCn1c(CN2CCN(C(=O)c3ccco3)CC2)nc2cc(S(=O)(=O)N(C)C)ccc21 | -9 | / | / | 0 | / | /
O=C(O)c1cccc(-c2ccccc2)c1O | -2 | / | / | 0 | / | /
CCN1CCN(C(=O)CN(c2cc(OC)ccc2OC)S(C)(=O)=O)CC1 | -5 | 7 | -8 | 0 | 0 | -1
O=C1C(=Cc2cccc(F)c2)Cc2ccccc21 | / | / | / | 0 | / | /
CCOC(=O)c1c(C)[nH]c(C)c1S(=O)(=O)N1CCOCC1 | -1 | 20 | -2 | -1 | 0 | 18
C=CCN1C(=O)C(Cc2ccc(OCC)cc2)S/C1=N\N=C\c1cccs1 (stereo not drawn) | -2 | 56* | 19 | 1 | -4 | -4
O=C1c2ccccc2C(=O)N1c1ccc(Br)c2cccnc12 | -2 | 0 | 6 | -1 | 8 | -5
O=C(Nc1ccccc1)Nc1nnc(-c2cccs2)s1 | 0 | / | / | 23 | 0 | -3
COc1ccc(NC(=O)Nc2cccc(OC)c2)cc1 | 3 | 39 | 2 | 5 | 0 | 10
O=S(=O)(NC1CCN(S(=O)(=O)c2c(F)cccc2F)CC1)c1ccc2c(c1)OCCO2 | 3 | / | / | 0 | / | /
CCC(Sc1nc2n[nH]c(C)c2c(=N)n1-c1ccc(C)c(Cl)c1)C(=O)N1CCOCC1 (stereo not drawn) | -28 | 56* | 17 | -2 | 1 | -24
COc1cccc(/C=N/Nc2ncnc(Cl)c2N)c1O | 0 | 18 | -4 | 0 | 2 | 0
OCCNCc1c(OCc2ccc(Cl)cc2)ccc2ccccc12 | -4 | 62* | 26 | 42 | 4 | -10
CCOc1ccc2nc(NC(=O)c3ccoc3C)sc2c1 | 1 | 0 | -7 | 0 | 28* | 69*
N#Cc1ccc2[nH]c(CO)c(-c3ccccc3)c2c1 | -1 | -3 | 1 | 5 | -2 | 2
CN(C)CCN(C(=O)CCc1ccccc1)c1nc2c(F)cc(F)cc2s1 | 3 | 11 | -2 | 5 | 0 | 12
N#CC1=C(N)SC(N)=C(C#N)C1c1c(Cl)cccc1Cl | -20 | ? | 18 | 6 | 3 | -17
CC(C)=CC(=O)Nc1ccc(Cl)cc1 | -1 | 51* | 27 | 3 | -3 | 3
COc1ccccc1NC(=O)Nc1ccccc1N1CCOCC1 | 2 | 9 | 3 | 1 | 0 | 5
Oc1ccc(Cl)cc1N=Cc1sc2ccccc2c1Cl | -9 | 45 | 12 | 1 | 64* | -6
O=C1CCc2cc(NS(=O)(=O)c3ccc(F)cc3)cc3c2N1CC3 | -9 | 20 | 8 | 0 | / | 1
O=C(O)c1ccc(COc2cccc(CO)c2)cc1 | 4 | -37 | -26 | -1 | -3 | 75*
COc1ccc(-c2cn3cc(C)ccc3n2)cc1OC | 0 | 96* | 71 | 0 | 11 | 18
c1cc2c3c(cccc3c1)C(N1CCN(C3=Nc4cccc5cccc3c45)CC1)=N2 | / | / | / | / | -2 | /
CN(CC(=O)Nc1cccc(F)c1)CC(=O)Nc1cccc(S(N)(=O)=O)c1 | -5 | -80 | -72* | 1 | 1 | 1
O=C(CN1CCN(c2ccccc2)CC1)NCc1ccc(F)cc1 | 0 | -62 | -56* | 0 | -1 | 6
